From the supplement of paper PMC4466140

target: AgAbp1; test: SPOT peptide array binding signal intensity (averaged, normalized) (arbitrary units (background-subtracted, floor 0; scale differs between SH3 domains)); higher = stronger binding of the SH3 domain to the peptide
Procedure, shortened: (§1)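 GST-SH3 fusions from four yeast species, purified on glutathione Sepharose, were incubated at 10 μg/ml overnight at 4°C on membranes of synthetic 15-mer peptides in which cysteines were replaced with serines. Binding signal is the normalized, background-subtracted spot intensity averaged over replicates, in domain-specific arbitrary units.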

Binder | SPOT peptide array binding signal intensity
KKIRLIFTYPSTVGR | 11

target: AgBbc1; test: as above
Procedure, shortened: as §1

Binder | SPOT peptide array binding signal intensity
KKIRLIFTYPSTVGR | 22.8

target: AgBem1-D1; test: as above
Procedure, shortened: as §1

Binder | SPOT peptide array binding signal intensity
KKIRLIFTYPSTVGR | 241

target: AgBzz1-D1; test: as above
Procedure, shortened: as §1

Binder | SPOT peptide array binding signal intensity
KKIRLIFTYPSTVGR | 22.5

target: AgBzz1-D2; test: as above
Procedure, shortened: as §1

Binder | SPOT peptide array binding signal intensity
KKIRLIFTYPSTVGR | 50

target: AgCyk3; test: as above
Procedure, shortened: as §1

Binder | SPOT peptide array binding signal intensity
KKIRLIFTYPSTVGR | 49

target: AgFus1; test: as above
Procedure, shortened: as §1

Binder | SPOT peptide array binding signal intensity
KKIRLIFTYPSTVGR | 2480

target: AgHof1; test: as above
Procedure, shortened: as §1

Binder | SPOT peptide array binding signal intensity
KKIRLIFTYPSTVGR | 47

target: AgHse1; test: as above
Procedure, shortened: as §1

Binder | SPOT peptide array binding signal intensity
KKIRLIFTYPSTVGR | 1210

target: AgLsb1; test: as above
Procedure, shortened: as §1

Binder | SPOT peptide array binding signal intensity
KKIRLIFTYPSTVGR | 58.8

target: AgLsb4; test: as above
Procedure, shortened: as §1

Binder | SPOT peptide array binding signal intensity
KKIRLIFTYPSTVGR | 577

target: AgMyo5; test: as above
Procedure, shortened: as §1

Binder | SPOT peptide array binding signal intensity
KKIRLIFTYPSTVGR | 2.5

target: AgNbp2; test: as above
Procedure, shortened: as §1

Binder | SPOT peptide array binding signal intensity
KKIRLIFTYPSTVGR | 688

target: AgRvs167; test: as above
Procedure, shortened: as §1

Binder | SPOT peptide array binding signal intensity
KKIRLIFTYPSTVGR | 6.17

target: AgSho1; test: as above
Procedure, shortened: as §1

Binder | SPOT peptide array binding signal intensity
KKIRLIFTYPSTVGR | 426

target: AgSla1-D1-D2; test: as above
Procedure, shortened: as §1

Binder | SPOT peptide array binding signal intensity
KKIRLIFTYPSTVGR | 428

target: AgSla1-D3; test: as above
Procedure, shortened: as §1

Binder | SPOT peptide array binding signal intensity
KKIRLIFTYPSTVGR | 4.5

target: CaAbp1-D1; test: as above
Procedure, shortened: as §1

Binder | SPOT peptide array binding signal intensity
KKIRLIFTYPSTVGR | 504

target: CaAbp1-D2; test: as above
Procedure, shortened: as §1

Binder | SPOT peptide array binding signal intensity
KKIRLIFTYPSTVGR | 268

target: CaBbc1; test: as above
Procedure, shortened: as §1

Binder | SPOT peptide array binding signal intensity
KKIRLIFTYPSTVGR | 86.8

target: CaBem1-D1; test: as above
Procedure, shortened: as §1

Binder | SPOT peptide array binding signal intensity
KKIRLIFTYPSTVGR | 73.5

target: CaBzz1-D1; test: as above
Procedure, shortened: as §1

Binder | SPOT peptide array binding signal intensity
KKIRLIFTYPSTVGR | 142

target: CaBzz1-D2; test: as above
Procedure, shortened: as §1

Binder | SPOT peptide array binding signal intensity
KKIRLIFTYPSTVGR | 99.2

target: CaCyk3; test: as above
Procedure, shortened: as §1

Binder | SPOT peptide array binding signal intensity
KKIRLIFTYPSTVGR | 118

target: CaFus1; test: as above
Procedure, shortened: as §1

Binder | SPOT peptide array binding signal intensity
KKIRLIFTYPSTVGR | 4650

target: CaHof1; test: as above
Procedure, shortened: as §1

Binder | SPOT peptide array binding signal intensity
KKIRLIFTYPSTVGR | 2.25

target: CaHse1; test: as above
Procedure, shortened: as §1

Binder | SPOT peptide array binding signal intensity
KKIRLIFTYPSTVGR | 282

target: CaLsb1; test: as above
Procedure, shortened: as §1

Binder | SPOT peptide array binding signal intensity
KKIRLIFTYPSTVGR | 79.2

target: CaLsb4; test: as above
Procedure, shortened: as §1

Binder | SPOT peptide array binding signal intensity
KKIRLIFTYPSTVGR | 354

target: CaMyo5; test: as above
Procedure, shortened: as §1

Binder | SPOT peptide array binding signal intensity
KKIRLIFTYPSTVGR | 77.2

target: CaNbp2; test: as above
Procedure, shortened: as §1

Binder | SPOT peptide array binding signal intensity
KKIRLIFTYPSTVGR | 966

target: CaRvs167; test: as above
Procedure, shortened: as §1

Binder | SPOT peptide array binding signal intensity
KKIRLIFTYPSTVGR | 274

target: CaRvs167-3; test: as above
Procedure, shortened: as §1

Binder | SPOT peptide array binding signal intensity
KKIRLIFTYPSTVGR | 2180

target: CaSho1; test: as above
Procedure, shortened: as §1

Binder | SPOT peptide array binding signal intensity
KKIRLIFTYPSTVGR | 1570

target: CaSla1-D1-D2; test: as above
Procedure, shortened: as §1

Binder | SPOT peptide array binding signal intensity
KKIRLIFTYPSTVGR | 21

target: CaSla1-D3; test: as above
Procedure, shortened: as §1

Binder | SPOT peptide array binding signal intensity
KKIRLIFTYPSTVGR | 487

target: ScAbp1; test: as above
Procedure, shortened: as §1

Binder | SPOT peptide array binding signal intensity
KKIRLIFTYPSTVGR | 15

target: ScBbc1; test: as above
Procedure, shortened: as §1

Binder | SPOT peptide array binding signal intensity
KKIRLIFTYPSTVGR | 4.75

target: ScBem1-D1; test: as above
Procedure, shortened: as §1

Binder | SPOT peptide array binding signal intensity
KKIRLIFTYPSTVGR | 19

target: ScBzz1-D1; test: as above
Procedure, shortened: as §1

Binder | SPOT peptide array binding signal intensity
KKIRLIFTYPSTVGR | 23

target: ScBzz1-D2; test: as above
Procedure, shortened: as §1

Binder | SPOT peptide array binding signal intensity
KKIRLIFTYPSTVGR | 325

target: ScCyk3; test: as above
Procedure, shortened: as §1

Binder | SPOT peptide array binding signal intensity
KKIRLIFTYPSTVGR | 210

target: ScFus1; test: as above
Procedure, shortened: as §1

Binder | SPOT peptide array binding signal intensity
KKIRLIFTYPSTVGR | 3720

target: ScHof1; test: as above
Procedure, shortened: as §1

Binder | SPOT peptide array binding signal intensity
KKIRLIFTYPSTVGR | 1.75

target: ScHse1; test: as above
Procedure, shortened: as §1

Binder | SPOT peptide array binding signal intensity
KKIRLIFTYPSTVGR | 1750

target: ScLsb1; test: as above
Procedure, shortened: as §1

Binder | SPOT peptide array binding signal intensity
KKIRLIFTYPSTVGR | 32

target: ScLsb2; test: as above
Procedure, shortened: as §1

Binder | SPOT peptide array binding signal intensity
KKIRLIFTYPSTVGR | 5

target: ScLsb3; test: as above
Procedure, shortened: as §1

Binder | SPOT peptide array binding signal intensity
KKIRLIFTYPSTVGR | 389

target: ScLsb4; test: as above
Procedure, shortened: as §1

Binder | SPOT peptide array binding signal intensity
KKIRLIFTYPSTVGR | 60

target: ScMyo3; test: as above
Procedure, shortened: as §1

Binder | SPOT peptide array binding signal intensity
KKIRLIFTYPSTVGR | 4

target: ScMyo5; test: as above
Procedure, shortened: as §1

Binder | SPOT peptide array binding signal intensity
KKIRLIFTYPSTVGR | 5

target: ScNbp2; test: as above
Procedure, shortened: as §1

Binder | SPOT peptide array binding signal intensity
KKIRLIFTYPSTVGR | 744

target: ScPex13; test: as above
Procedure, shortened: as §1

Binder | SPOT peptide array binding signal intensity
KKIRLIFTYPSTVGR | 14.5

target: ScRvs167; test: as above
Procedure, shortened: as §1

Binder | SPOT peptide array binding signal intensity
KKIRLIFTYPSTVGR | 26.2

target: ScSho1; test: as above
Procedure, shortened: as §1

Binder | SPOT peptide array binding signal intensity
KKIRLIFTYPSTVGR | 2150

target: ScSla1-D1-D2; test: as above
Procedure, shortened: as §1

Binder | SPOT peptide array binding signal intensity
KKIRLIFTYPSTVGR | 83.5

target: ScSla1-D3; test: as above
Procedure, shortened: as §1

Binder | SPOT peptide array binding signal intensity
KKIRLIFTYPSTVGR | 57.8

target: SpAbp1-D1; test: as above
Procedure, shortened: as §1

Binder | SPOT peptide array binding signal intensity
KKIRLIFTYPSTVGR | 132

target: SpBbc1; test: as above
Procedure, shortened: as §1

Binder | SPOT peptide array binding signal intensity
KKIRLIFTYPSTVGR | 41

target: SpBzz1-D1; test: as above
Procedure, shortened: as §1

Binder | SPOT peptide array binding signal intensity
KKIRLIFTYPSTVGR | 133
